Test results from PubChem BioAssay AID1255 (The Scripps Research Institute Molecular Screening Center, 2008).
The whole screen tested about 1,200 compounds, of which about 330 (28%) were called active. The list is a sample of the results. A number with no mark means an inactive call. Rule as the data show it: active = inhibition above about 17%; inactive = the rest.

target: Neuropeptide Y receptor type 2 (Homo sapiens) (UniProt P49146); assay: blockade of human NPY-Y2 in cells – HEK293-CNG cells, membrane potential fluorescence, triplicate, counter-screen for NPY-Y1 antagonist project, confirmation (AID 1255); conditions: antagonism, at 3.6 µM, hits give high values, cells given NPY, then isoproterenol;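 also: 0% = DMSO with agonist challenge and 100% = reference antagonist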
Sequence (P49146 whole entry, looked up): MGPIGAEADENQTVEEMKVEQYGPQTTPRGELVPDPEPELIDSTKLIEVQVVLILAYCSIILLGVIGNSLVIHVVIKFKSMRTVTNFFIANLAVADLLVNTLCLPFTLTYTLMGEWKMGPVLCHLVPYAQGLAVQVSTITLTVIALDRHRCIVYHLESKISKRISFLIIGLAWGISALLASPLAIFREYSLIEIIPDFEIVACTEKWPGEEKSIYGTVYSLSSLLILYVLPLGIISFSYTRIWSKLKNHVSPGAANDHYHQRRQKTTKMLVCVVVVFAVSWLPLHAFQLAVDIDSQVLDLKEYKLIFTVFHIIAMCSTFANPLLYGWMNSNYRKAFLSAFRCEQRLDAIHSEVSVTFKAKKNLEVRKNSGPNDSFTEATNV

Compound | inhibition
Cc1nc(-c2ccccc2)sc1C(=O)/C=C/c1ccccc1 | 16.5%
O=C(CSc1nc2cc3c(cc2c(=O)n1CCC1=CCCCC1)OCO3)NCc1ccco1 | 2.11%
Oc1ccc(-c2[nH]ncc2-c2nc3ccccc3s2)c(O)c1 | 3.58%
CCS(=O)(=O)n1nc(-c2ccccc2)nc1SCc1ccccc1 | 13.4%
CCCCCCCCn1c2c(c(=N)c3c1CCC3)CCCC2 | 44.6% (active)
Cc1ccc(N2C(=O)C3N=NN(CC(=O)N4N=C(c5cccc6ccccc56)CC4c4ccccc4)C3C2=O)cc1 (stereo not drawn) | 5.5%
CCCCn1nc(C(=O)N2CCc3ccccc32)c2ccccc2c1=O | 3.7%
CCOC(=O)CSc1nc2c(sc(=S)n2CCc2ccccc2)c(=O)n1Cc1ccco1 | 14.4%
CC(=O)OC(C)C[N+](C)(C)C (stereo not drawn) | 12.9%
Cc1cc(C(C)(C)C)oc1C(=O)N(CC(=O)NC1CCCC1)Cc1ccc(Cl)cc1 | 19.8% (active)
COC(=O)c1ccc(COC(=O)c2c(C)nn(Cc3ccccc3Cl)c2Cl)o1 | 8.24%
CC(Nc1nc(N2CCN(CCO)CC2)nc2ccccc12)c1ccccc1 (stereo not drawn) | 10.1%
COc1ccc(CCN(C(=O)COc2ccccc2)c2nc(-c3ccccc3)cs2)cc1OC | 17.3% (active)
c1ccc2c(NC3C4CC5CC(C4)CC3C5)nc(N3CCOCC3)nc2c1 (stereo not drawn) | 30.1% (active)
Cc1ccc(SCCC(=O)OCC(=O)Nc2ncc(Cl)cc2Cl)cc1 | 5.65%
CN(C)CCCCCN(C)Cc1cc2ccccc2o1 | 14.4%
COc1ccc(C(=O)CSc2nnc(COc3ccccc3)n2Cc2ccco2)cc1 | 6.65%
CCN1CCN(CCNC(=O)c2ccc(/C=C3/Sc4ccccc4N(Cc4cccc(C)c4)C3=O)cc2)CC1 | 27% (active)
CCCCc1c(O)nc2n(c1=O)CCS2 | 2.74%
COC(=O)C1=C(Nc2ccc(C)cc2)C=C(C)C(C(=O)OC)C1c1ccc(F)cc1 (stereo not drawn) | 15.2%
CCOC1CCCCC1NS(=O)(=O)c1ccc(Cl)cc1 (stereo not drawn) | 1.15%
O=C(Cc1cccs1)N(CC1CCCO1)C1(C(=O)NC2CCCCC2)CCCCC1 (stereo not drawn) | 11.1%
CCOC(=O)N1CCN(S(=O)(=O)c2ccc(C(=O)Nc3ccc(F)cc3F)cc2)CC1 | 10.3%

Compound | inhibition
O=C(NCCc1ccc2c(c1)OCCO2)c1cc2ccccc2o1 | 14.6%
CCc1ccc(CNC(=O)C2CCCN(c3nc4ccccc4o3)C2)cc1 (stereo not drawn) | 11%
CC(C)Cn1cnc2c1c(=O)n(CC(O)c1ccccc1)c(=O)n2CC(C)C (stereo not drawn) | -0.53%
CCOC(=O)c1nn(-c2cccc(C)c2)cc1C(=O)c1ccccc1 | 6.78%
COc1cccc(CNCCc2c[nH]c3ccccc23)c1OCc1ccccc1F | 16.7%
COc1ccc(C(c2nnnn2C2CCCCC2)N2CCN(c3ccccc3F)CC2)cc1 (stereo not drawn) | 10.2%
COc1ccc(C2Nc3ccccc3C(=O)N2Cc2ccccc2)cc1Cn1nnc2ccccc21 (stereo not drawn) | 8.37%
Cc1ccc(Cn2c(NC(=O)c3ccco3)nc3ccccc32)cc1 | 24.2% (active)
OC(COCCC12CC3CC(CC(C3)C1)C2)CN1CCCCC1 (stereo not drawn) | 12.7%
O=C(NCCCN1CCOCC1)c1cnn2c(-c3ccccc3)cc(-c3ccccc3)nc12 | 18.8% (active)
Cc1ccc2nc(-c3ccccn3)cc(C(=O)Nc3ccc4c(c3)OCO4)c2c1 | 25.5% (active)
Cc1ccc(C(=O)C[n+]2cc(-c3ccccc3)n3c2CCCCC3)cc1 | 14.5%
CC(C)(C)NCc1cc(Br)ccc1OC1CCCC1 | 10.4%
CCCOC(=O)c1[nH]c2c(c1C)C(=O)CC(c1cccs1)C2 (stereo not drawn) | 16.7%
COc1cc2c(C(=O)N3CCN(C)CC3)c(CSc3ccccc3)n(C)c2cc1Br | 19.6% (active)
c1ccc(-c2ccccc2OCCN2CCCCC2)cc1 | 6.63%
NC(N)=N/N=C/c1ccc(OCc2ccc(Cl)cc2Cl)cc1 | 30.3% (active)
O=S(=O)(O)c1nc2ccccc2n1Cc1ccc(Cl)cc1 | 5.74%
Cc1ccccc1Nc1scc(-c2ccc(Br)cc2)[n+]1-c1ccccc1C | 12.3%
COc1ccc(-c2[nH]nc(-c3ccccc3)c2-c2nc3ccccc3[nH]2)cc1 | 17%
Cc1cc(C)c2[nH]c(=O)c(CN(Cc3ccccc3)C(=S)NCCCN(C)C)cc2c1 | 26.7% (active)
CC(=O)N1CC(C)c2scc(C)[n+]2-c2ccccc21 (stereo not drawn) | 3.05%
CCCOc1ccc2c3c(c(=O)oc2c1OCCC)CCC3 | 15.6%

Compound | inhibition
O=C1c2cccnc2C(Nc2ccc(S(=O)(=O)N3CCCCCC3)cc2)N1Cc1ccccc1 (stereo not drawn) | 2.58%
O=C(CSc1nnnn1C1CCCC1)Nc1ccc2c(c1)OCCO2 | 7.69%
CCCSc1nc(NCc2ccco2)c2c3c(sc2n1)COC(C)(CC)C3 (stereo not drawn) | 12.4%
CS(=O)(=O)N1CCCC(C(=O)N2CCOCC2)C1 (stereo not drawn) | 0.64%
COC(=O)c1ccc(C(NC(=O)OCc2ccccc2)/C(C)=C/[C@@H](C)C(=O)NCc2ccc(OC)c(OC)c2)cc1 (stereo partly drawn) | 12.9%
Cc1ccc(-c2cc(C(=O)N3CCc4ccccc4C3)no2)cc1 | 12.8%
COc1ccccc1C1C2=C(COC2=O)Nc2cc3c(cc21)OCO3 (stereo not drawn) | 10.6%
O=C(/C=C/c1ccco1)Nc1cccc(-c2nc3ccccc3[nH]2)c1 | 7.24%
CCCCCCC(=O)Nc1nc(C)c(-c2csc(Nc3cccc(OC)c3)n2)s1 | 2.61%
Fc1ccc(-c2nnc(CSc3nnc(-c4ccc5c(c4)OCO5)o3)o2)cc1 | 9.04%
O=C(CN1CCN(c2ncc(C(F)(F)F)cc2Cl)CC1)Nc1ccc2c(c1)OCO2 | 18.4% (active)
OCC1(CCc2ccccc2)CCN(Cc2ccc3nsnc3c2)CC1 | 9.39%
Cc1ccc(/C=N/NC(=O)COc2ccccc2-c2ccccc2)cc1 | 28.1% (active)
O=C(c1cc(-c2ccc(O)cc2)on1)N1CCCc2ccccc21 | 2.92%
Cc1ccc(C(=O)N/C(=C/c2ccc(-c3cccc([N+](=O)[O-])c3)o2)C(=O)NCCCN(C)C)cc1 | 13.8%
Clc1ccccc1-c1cc(COc2ccc3ccccc3c2)no1 | 18.4% (active)
C/C(=N\NC(=S)NCc1ccccc1)c1ccc(Cl)cc1 | 5.13%
CCCC(=O)Nc1nc2ccc(NC(=O)c3c(F)c(F)c(OC)c(F)c3F)cc2s1 | 11.5%
COc1ccccc1N1CCN(C(=O)CN(Cc2ccc(Cl)cc2)S(C)(=O)=O)CC1 | 3.69%
CC1CN(CCCOc2ccccc2-c2ccccc2)CC(C)O1 (stereo not drawn) | 6.39%
CCC(=O)c1c[nH]c(C(=O)NCC2CCCO2)c1 (stereo not drawn) | 2.61%
CC(Oc1ccc2ccccc2c1)C(=O)NNC(=S)NC(=O)c1ccco1 (stereo not drawn) | 10.2%
